In PubChem BioAssay AID2280 (The Scripps Research Institute Molecular Screening Center, 2010):
Several values for one entry are separate records, joined by “and”; a condition that tells them apart may be missing. Equal values may be shown once. Hit rate of the full screen: of about 320,000 compounds, about 1,400 (0.44%) were called active.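 The calls were made as follows: active = percent inhibition above a per-plate cutoff, the plate mean of test compounds plus 3 SD (cut at about 30% in these data); inactive = the rest.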 The list comes from a sample in which actives are over-represented; it also holds similar structures and randomly drawn compounds. Where a structure was tested more than once in an assay, its records may differ in their call.

target: Female germline-specific tumor suppressor gld-1 (Caenorhabditis elegans) (UniProt Q17339); test: GLD-1/TGE RNA complex disruptors, primary screen, biochemical, fluorescence polarization (AID 2280); details: purified GLD-1 + fluorescein TGE RNA, at 5.96 µM, stronger effect = higher value;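 also: 0% = DMSO wells with GLD-1 and probe and 100% = wells lacking GLD-1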
Sequence (Q17339 whole entry, looked up): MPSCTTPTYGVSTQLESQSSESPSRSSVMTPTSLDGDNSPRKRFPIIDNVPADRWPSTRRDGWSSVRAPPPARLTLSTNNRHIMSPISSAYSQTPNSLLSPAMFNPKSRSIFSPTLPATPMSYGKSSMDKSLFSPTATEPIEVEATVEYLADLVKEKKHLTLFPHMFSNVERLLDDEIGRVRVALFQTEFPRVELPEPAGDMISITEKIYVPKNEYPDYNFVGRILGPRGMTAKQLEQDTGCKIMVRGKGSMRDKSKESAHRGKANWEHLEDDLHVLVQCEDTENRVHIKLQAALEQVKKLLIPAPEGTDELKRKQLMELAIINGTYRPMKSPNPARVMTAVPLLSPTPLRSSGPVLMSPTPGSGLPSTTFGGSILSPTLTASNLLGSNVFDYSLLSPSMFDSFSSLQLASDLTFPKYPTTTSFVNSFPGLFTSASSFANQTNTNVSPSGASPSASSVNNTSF

SMILES	inhibition
Cc1c(CN2CCCCC2)c(O)n(CCO)c(=O)c1C#N	7.69% (inactive)
CCOc1cc(/C=C2/N=C(c3ccc(C(C)(C)C)cc3)OC2=O)cc(Cl)c1OS(C)(=O)=O	4.12% (inactive)
CCOC(=O)c1c(N)nn(C(=O)c2ccccc2)c1-c1ccccc1	7.39% (inactive)
Cc1ccc2nc(N3C(=O)C(O)=C(C(=O)c4ccco4)C3c3cccc(O)c3)sc2c1 (centres undefined)	0.27% (inactive)
O=[N+]([O-])/C=C/c1ccc2c(ccn2Cc2ccccc2)c1	7.04% (inactive)
Nc1cccc2c1C(=O)N(Cc1nnc(-c3ccccc3Br)o1)C2=O	37% (active)
CC(C)(C)c1ccc(Cn2nnc3c(=O)[nH]c(C4CCCN(C(=O)c5ccco5)C4)nc32)cc1 (centres undefined)	4.28% (inactive)
Cc1ccc(OCC(=O)Nc2ccc(C(=O)O)cc2NC(=O)COc2ccc(C)c(C)c2)cc1C	8.42% (inactive)
CC1CCCC(NC(=O)c2cccc(N3CCCC3=O)c2)C1C (centres undefined)	2.8% (inactive)
CC(=O)N1CCN(S(=O)(=O)c2cccc(C(=O)NC3CCC(C)CC3)c2)CC1 (centres undefined)	1.54% (inactive)
COc1ccc(OC)c(NC(=O)N[C@H](Cc2ccccc2)C(=O)NN)c1	6.48% (inactive)
N#C/C(=C/c1cccc([N+](=O)[O-])c1)c1nnc2n1CCCCC2	-1.89% (inactive)
O=S(=O)([N-]c1nc2ccccc2nc1-[n+]1ccc(Cc2ccccc2)cc1)c1ccc(Br)s1	94.1% (active)
CCOC(=O)c1cnc(SC)nc1Sc1ccc(Cl)cc1Cl	6.36% (inactive)
CSc1ccccc1NC(=O)C(C)N1C(=O)c2ccccc2S1(=O)=O (centres undefined)	-0.85% (inactive)
CCOc1ccc(N2CC(C(=O)NCCN3C(=O)S/C(=C\c4cccnc4)C3=O)CC2=O)cc1 (centres undefined)	-0.09% (inactive)
CN(CCOc1ccccc1)C(=O)c1cc(-c2ccco2)nc2ccccc12	44.1% (active)
NNC(=O)c1oc2nc(-c3ccccc3)cc(-c3ccco3)c2c1N	-23.7% (inactive)
COc1ccc(/C=C(\C#N)c2c[nH]c3ccccc23)cc1	8.67% (inactive)
COC(=O)[C@H]1[C@H]2C[C@H]3c4[nH]c5ccccc5c4CCN3C[C@@H]2CC[C@@H]1O	8.5% (inactive) and 48.8% (active)

SMILES	inhibition
N[C@@H](Cc1ccccc1)C(=O)N1CCOCC1	10.2% (inactive)
COc1ccc(C)cc1S(=O)(=O)N1CCN(S(=O)(=O)c2cc(C(=O)O)ccc2C)CC1	-3.62% (inactive)
Cc1cc(C)n(-c2nc(O)cc(=O)[nH]2)n1	4.97% (inactive)
COc1cccc(NC(=S)N(CCc2c(C)[nH]c3ccccc23)Cc2ccco2)c1	2.83% (inactive)
COc1ccc(CCNS(=O)(=O)c2cc3c(cc2C)NC(=O)CO3)cc1OC	5.55% (inactive)
O=C(Cn1cnc2ccccc21)Nc1ccccc1-c1ccccc1	1.53% (inactive)
CN(C(=O)COC(=O)c1cc(-c2ccco2)nc2ccccc12)C1CCS(=O)(=O)C1 (centres undefined)	24.7% (inactive)
CC(C)(C)CN1CCNC(=O)C1CC(=O)NC1Cc2ccccc2C1 (centres undefined)	8.53% (inactive)
Cc1ccccc1Nc1nc(N)nc(CSc2nnc3ccccn23)n1	35.3% (active)
O=C(Cc1ccc(S(=O)(=O)N2CCOCC2)s1)N1CCN(c2ccc(C(F)(F)F)cc2[N+](=O)[O-])CC1	8.86% (inactive)
CC[C@]1(O)C[C@@H]2CN(CCc3c([nH]c4ccccc34)[C@@](C(=O)OC)(c3cc4c(cc3OC)N(C)[C@H]3[C@@](O)(C(=O)OC)[C@H](OC(C)=O)[C@]5(CC)C=CCN6CC[C@]43[C@@H]65)C2)C1	35.9% (active)
COc1ccc(C2C(C#N)=C(N)N(c3ncn[nH]3)C3=C2C(=O)CCC3)cc1 (centres undefined)	2.28% (inactive)
O=C1N=C2SCCN2/C1=C\c1c(Cl)cccc1Cl	3.87% (inactive)
Nc1ccc2nc3c(=O)[nH]c(=S)[nH]c3nc2c1	172% (active)
Cn1cnnc1SCc1nnc(-c2ccccc2Br)o1	-10.8% (inactive)
CCOC(=O)C(C)n1cnc2c(nnn2-c2ccc(F)cc2)c1=O (centres undefined)	2.21% (inactive)
CS(=O)(=O)N1CCN(C(=O)CSc2ccccc2)CC1	2.68% (inactive)
CC1CC(C)CN(S(=O)(=O)c2cccc(C(=O)N3C(=O)c4cccc(N)c4C3=O)c2)C1 (centres undefined)	31.4% (active)
CC(OC(=O)c1ccc2noc(-c3ccccc3)c2c1)C(N)=O (centres undefined)	6.97% (inactive)
N#CC1=C(N)C(C#N)(C#N)[C@H](c2ccsc2)[C@H]2COCC=C12	34.7% (active)

SMILES	inhibition
O=C1c2cccc(OCC(=O)N3N=C(c4cccs4)CC3c3ccc(F)cc3)c2CCN1Cc1ccccc1 (centres undefined)	-0.98% (inactive)
CCOC(=O)c1cc(C#N)c(N2CCCCC2)nc1-c1ccccc1	-3.77% (inactive)
CCCn1c(C2CCCN2c2nc(-c3ccc(C)cc3)cs2)nc2cc(Cl)c(N3CCCCC3)cc21 (centres undefined)	34.6% (active)
COC/C=C/C1=CC2=CC(=O)C(C)(OC(=O)CCC(=O)OC)C(=O)C2=CO1 (centres undefined)	46.7% (active)
O=C(NCCSCc1ccccc1)c1ccc(Cl)c(S(=O)(=O)N2CCOCC2)c1	7.47% (inactive)
Cc1sc2ncnc(SCC(=O)Nc3ccc(CN4CCCC4)cc3)c2c1C	-0.9% (inactive)
N#C/C(=C(\O)CCl)c1nnc2n1CCCCC2	-10.3% (inactive)
O=C1CCC(=O)N(c2ccccc2)N1	3.62% (inactive)
Cc1ccc(NC(=O)C(=O)NCc2ccc(/C=N/NC(=O)c3c(C)nc4cc(C)ccn34)o2)cc1	1.79% (inactive)
O=C(COC(=O)CSc1ccccc1)Nc1ccc(F)cc1F	-2.02% (inactive)
N#CCc1ccc(NC(=O)c2ccccc2C(=O)Nc2ccc(CC#N)cc2)cc1	-0.7% (inactive)
CCC(C)[C@@H](C(=O)N1CCNCC1)n1cc(CCCCN)nn1 (some centres undefined)	3.86% (inactive)
O=C1c2ccccc2-c2ncnc3c(N4CCOCC4)cc(N4CCOCC4)c1c23	47.9% (active)
CCC(=NC1CC(C)(C)NC(C)(C)C1)C1=C(O)CC(C)(C)CC1=O	0.57% (inactive)
O=C(NCC(c1cccs1)N1CCOCC1)c1cc(Cl)ccc1[N+](=O)[O-] (centres undefined)	1.88% (inactive)
OC1CN=C2Sc3ccccc3N2C1 (centres undefined)	12.5% (inactive)
COc1cc2c(cc1NC(=O)COC(=O)/C=C/c1ccccc1)oc1ccccc12	1.91% (inactive)
CSc1cccc(NC(=O)CN2C(=O)COc3ccc(S(=O)(=O)N4CCOCC4)cc32)c1	-0.09% (inactive)
COc1ccc(CCN2C(=O)CC(N3CCC(C(N)=O)CC3)C2=O)cc1OC (centres undefined)	1.78% (inactive)
